Assay results taken from PubChem BioAssay AID1508625 (Wald Lab, School of Medicine, Case Western Reserve …, 2021).

Assay: enhancers of NK cell killing of ovarian tumor cells, primary screen, imaging, OVCAR3, primary NK cells, calcein-AM imaging (AID 1508625);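 also: compound given to NK cells 16 h before adding targets at 1.5 to 1 ratio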
Settings: OVCAR3 lysis by primary NK cells, at 5 µM; z-score: measured here: robust Z-score, single-point normalisation

Going from `O=C(CCn1c(=S)[nH]c2ccccc2c1=O)NCCc1ccc(Cl)cc1` to `CCN(CC)CCCn1c(=S)[nH]c2cc(C(=O)OC)ccc2c1=O`, the corrected activity, negative = more killing falls from -2.39% to -3.76%.

Compared with `CCOc1ccc(NC(=O)c2c(NCc3ccncc3)sc3c2CCCCC3)cc1`, `Cc1ccc(NC(=O)CSc2nc3c(cc2C#N)CCCCC3)cc1` is higher in corrected activity, negative = more killing: -0.239% for the first, 2.66% for the second.

Compared with `O=c1[nH]c2ccc(N=Cc3ccc(-c4ccc([N+](=O)[O-])cc4)o3)cc2[nH]1`, `COc1ccc2ccccc2c1C=Nc1cc(C)ccc1C` is lower in corrected activity, negative = more killing: -0.571% for the first, -0.753% for the second.

First: Cc1cccc(C)c1OCCNC(=O)c1cc2ccccc2o1
Second: Cc1ccc(Cl)cc1-n1c(CCC(=O)O)ccc1-c1ccccc1
The corrected activity, negative = more killing of the first is lower: -1.04% for the first, 1.25% for the second.

Compared with `O=c1c(=Nc2ccccc2O)c(=O)c2ccccc12`, `Cc1c(C(=O)Nc2ccccc2O)cccc1[N+](=O)[O-]` is lower in corrected activity, negative = more killing: -2.51% for the first, -4.28% for the second.

Going from `COc1ccc(C)cc1NC(=O)c1sc2nc(C)nc(N3CCCCC3C)c2c1C` (stereo not drawn) to `CCSc1nnc(NC(=O)CSc2nc3c(c(=O)n2-c2ccccc2OC)SCC3)s1`, the corrected activity, negative = more killing falls from -3.27% to -4.89%.

Compared with `O=C(c1ccc(COCC(F)(F)F)o1)N1CCCCCC1`, `COC(=O)c1ccc(CN2CCN3CCCC3C2C)cc1` (stereo not drawn) is lower in corrected activity, negative = more killing: -2.9% for the first, -3.15% for the second.

Going from `Cc1ccc(Cn2c3[n+](c4ccccc42)CC(O)CS3)cc1` (stereo not drawn) to `CCc1ccc(-n2c(C)nc3cc(C(=O)NCc4cccnc4)ccc32)cc1`, the corrected activity, negative = more killing falls from -3% to -5.32%.

Compared with `COCc1cc(C)[nH]c(=O)c1C(=O)NC12CC3CC(CC(C3)C1)C2`, `CCN1C(=O)c2cccc3c(NC(=O)C45CC6CC(CC(C6)C4)C5)ccc1c23` is lower in corrected activity, negative = more killing: -5.27% for the first, -12.5% for the second.

Compared with `O=C(CC1Sc2ccccc2NC1=O)Nc1ccc2c(c1)OCO2` (stereo not drawn), `COc1cc(NC(=O)c2cccs2)ccc1NC(=O)c1ccccc1Cl` is lower in corrected activity, negative = more killing: -2.14% for the first, -4.46% for the second.

Compared with `O=C(O)CN1C(=O)c2ccc(C(=O)O)cc2C1=O`, `COC(=O)c1ccc(NC(=O)CN2CCN(CC#N)CC2)cc1` is lower in corrected activity, negative = more killing: -5.22% for the first, -5.45% for the second.

First: COC(=O)c1ccc(COC(=O)c2ccncc2)cc1
Second: COc1ccc(S(=O)(=O)NCc2ccc(C(=O)N(C)Cc3ccco3)cc2)cc1
The corrected activity, negative = more killing of the first is higher: -0.707% for the first, -7.7% for the second.

Compared with `O=C(NN=Cc1cccnc1)c1cc(C2CC2)[nH]n1`, `O=C(NC1CCCCCC1)c1coc(=O)c2ccccc12` is lower in corrected activity, negative = more killing: -2.36% for the first, -2.46% for the second.

First: Cc1cc(C)cc(NC(=O)c2ccccc2OCC(=O)N2CCc3ccccc32)c1
Second: CCOc1ccccc1C(=O)N1CCN(c2ccccc2OCC)CC1
The corrected activity, negative = more killing of the first is higher: -2.33% for the first, -2.5% for the second.

First: CC1CCC(NC2CCCc3c2[nH]c2ccc([N+](=O)[O-])cc32)CC1 (stereo not drawn)
Second: Cc1[nH]c2ccc(-c3n[nH]c(=S)n3C)cc2c1C
The corrected activity, negative = more killing of the first is higher: 3.89% for the first, -0.764% for the second.

First: CC(=O)CC(O)(c1ccccc1)C(F)(F)F (stereo not drawn)
Second: O=C(NN=Cc1ccccc1Cl)C(=O)Nc1cccc(C(F)(F)F)c1
The corrected activity, negative = more killing of the first is higher: 0.173% for the first, -2.13% for the second.

Compared with `Cc1c(NC(=O)COc2ccc(Oc3ccccc3)cc2)c(=O)n(-c2ccccc2)n1C`, `COc1cccc(-n2c(SCC(=O)Nc3ccccc3F)nc3c([nH]c4ccccc43)c2=O)c1` is lower in corrected activity, negative = more killing: 1.22% for the first, -10.8% for the second.

Going from `Cc1cc(C)cc(NS(=O)(=O)c2ccc3[nH]cc(C(=O)NCc4cccs4)c(=O)c3c2)c1` to `COCc1cccc(NS(=O)(=O)Cc2ccccc2)c1`, the corrected activity, negative = more killing rises from -6.12% to 0.328%.

Going from `CCOC(=O)c1ccc2c(c1)[C@@H]1C=CC[C@@H]1[C@H](c1ccccc1C(F)(F)F)N2` to `COc1cc(OC)c(CN2CCN3CCCC3C2C)cc1Br` (stereo not drawn), the corrected activity, negative = more killing rises from -3.03% to -2.76%.

Work on `Cc1ccc(-n2c(C)cc(C(=S)N3CCOCC3)c2C)cc1Cl` yielded a corrected activity, negative = more killing of -4.03%.

First: O=C(CCn1c(=S)[nH]c2ccccc2c1=O)NCCc1ccc(Cl)cc1
Second: CCN(CC)CCCn1c(=S)[nH]c2cc(C(=O)OC)ccc2c1=O
The z-score of the first is higher: -0.633 for the first, -0.997 for the second.

Compared with `CCOc1ccc(NC(=O)c2c(NCc3ccncc3)sc3c2CCCCC3)cc1`, `Cc1ccc(NC(=O)CSc2nc3c(cc2C#N)CCCCC3)cc1` is higher in z-score: -0.0869 for the first, 0.825 for the second.

Compared with `O=c1[nH]c2ccc(N=Cc3ccc(-c4ccc([N+](=O)[O-])cc4)o3)cc2[nH]1`, `COc1ccc2ccccc2c1C=Nc1cc(C)ccc1C` is lower in z-score: -0.17 for the first, -0.32 for the second.

Compared with `Cc1cccc(C)c1OCCNC(=O)c1cc2ccccc2o1`, `Cc1ccc(Cl)cc1-n1c(CCC(=O)O)ccc1-c1ccccc1` is higher in z-score: -0.579 for the first, 0.373 for the second.

First: O=c1c(=Nc2ccccc2O)c(=O)c2ccccc12
Second: Cc1c(C(=O)Nc2ccccc2O)cccc1[N+](=O)[O-]
The z-score of the first is higher: -0.945 for the first, -1.61 for the second.

First: COc1ccc(C)cc1NC(=O)c1sc2nc(C)nc(N3CCCCC3C)c2c1C (stereo not drawn)
Second: CCSc1nnc(NC(=O)CSc2nc3c(c(=O)n2-c2ccccc2OC)SCC3)s1
The z-score of the first is lower: -1.75 for the first, -1.22 for the second.

First: O=C(c1ccc(COCC(F)(F)F)o1)N1CCCCCC1
Second: COC(=O)c1ccc(CN2CCN3CCCC3C2C)cc1 (stereo not drawn)
The z-score of the first is higher: -1.19 for the first, -1.38 for the second.

Compared with `Cc1ccc(Cn2c3[n+](c4ccccc42)CC(O)CS3)cc1` (stereo not drawn), `CCc1ccc(-n2c(C)nc3cc(C(=O)NCc4cccnc4)ccc32)cc1` is higher in z-score: -1.55 for the first, -1.43 for the second.

Compared with `COCc1cc(C)[nH]c(=O)c1C(=O)NC12CC3CC(CC(C3)C1)C2`, `CCN1C(=O)c2cccc3c(NC(=O)C45CC6CC(CC(C6)C4)C5)ccc1c23` is lower in z-score: -1.57 for the first, -2.63 for the second.

Going from `O=C(CC1Sc2ccccc2NC1=O)Nc1ccc2c(c1)OCO2` (stereo not drawn) to `COc1cc(NC(=O)c2cccs2)ccc1NC(=O)c1ccccc1Cl`, the z-score falls from -0.818 to -2.48.

Compared with `O=C(O)CN1C(=O)c2ccc(C(=O)O)cc2C1=O`, `COC(=O)c1ccc(NC(=O)CN2CCN(CC#N)CC2)cc1` is lower in z-score: -1.62 for the first, -2.05 for the second.

Compared with `COC(=O)c1ccc(COC(=O)c2ccncc2)cc1`, `COc1ccc(S(=O)(=O)NCc2ccc(C(=O)N(C)Cc3ccco3)cc2)cc1` is lower in z-score: -0.393 for the first, -1.89 for the second.

Going from `O=C(NN=Cc1cccnc1)c1cc(C2CC2)[nH]n1` to `O=C(NC1CCCCCC1)c1coc(=O)c2ccccc12`, the z-score rises from -1.03 to -0.781.

First: Cc1cc(C)cc(NC(=O)c2ccccc2OCC(=O)N2CCc3ccccc32)c1
Second: CCOc1ccccc1C(=O)N1CCN(c2ccccc2OCC)CC1
The z-score of the first is lower: -1.3 for the first, -1.03 for the second.

First: CC1CCC(NC2CCCc3c2[nH]c2ccc([N+](=O)[O-])cc32)CC1 (stereo not drawn)
Second: Cc1[nH]c2ccc(-c3n[nH]c(=S)n3C)cc2c1C
The z-score of the first is higher: 1.7 for the first, -0.278 for the second.

First: CC(=O)CC(O)(c1ccccc1)C(F)(F)F (stereo not drawn)
Second: O=C(NN=Cc1ccccc1Cl)C(=O)Nc1cccc(C(F)(F)F)c1
The z-score of the first is higher: 0.0551 for the first, -0.904 for the second.

First: Cc1c(NC(=O)COc2ccc(Oc3ccccc3)cc2)c(=O)n(-c2ccccc2)n1C
Second: COc1cccc(-n2c(SCC(=O)Nc3ccccc3F)nc3c([nH]c4ccccc43)c2=O)c1
The z-score of the first is higher: 0.434 for the first, -2.69 for the second.

First: Cc1cc(C)cc(NS(=O)(=O)c2ccc3[nH]cc(C(=O)NCc4cccs4)c(=O)c3c2)c1
Second: COCc1cccc(NS(=O)(=O)Cc2ccccc2)c1
The z-score of the first is lower: -1.5 for the first, 0.183 for the second.

First: CCOC(=O)c1ccc2c(c1)[C@@H]1C=CC[C@@H]1[C@H](c1ccccc1C(F)(F)F)N2
Second: COc1cc(OC)c(CN2CCN3CCCC3C2C)cc1Br (stereo not drawn)
The z-score of the first is higher: -0.905 for the first, -1.21 for the second.

Compound `Cc1ccc(-n2c(C)cc(C(=S)N3CCOCC3)c2C)cc1Cl` has a z-score of -1.54.
